Binding signal data for one sequence are collected here from article PMC7862700, “An all-to-all approach to the identification of sequence-specific readers for epigenetic DNA modifications on cytosine”.

What all share (assay): DAPPL (digital affinity profiling via proximity ligation, sequencing); 10 mM Tris-HCl pH 7.5, 50 mM NaCl, 1 mM DTT, 4% glycerol, room temperature, 30 min; GST-TFs on glutathione beads, 16-mer random dsDNA library, 0.1% formaldehyde crosslink after washing; high values mean tight binding
Assay [1] deals with T1, FEV (Homo sapiens, UniProt Q99581 1-238).
T1 sequence: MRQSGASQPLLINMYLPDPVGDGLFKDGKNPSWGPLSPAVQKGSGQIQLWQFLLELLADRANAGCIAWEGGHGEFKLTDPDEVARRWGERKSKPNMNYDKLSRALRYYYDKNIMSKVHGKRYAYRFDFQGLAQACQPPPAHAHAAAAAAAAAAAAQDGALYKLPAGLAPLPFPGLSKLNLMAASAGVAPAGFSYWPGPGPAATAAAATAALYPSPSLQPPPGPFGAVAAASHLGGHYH
The conditions noted are these: protein: recombinant; tags: N-terminal GST; dsDNA, one strand shown. The essentials: (§1)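 Pools were built from human transcription factors expressed in yeast as GST fusions, captured on glutathione beads and DNA-barcoded, along with a tag-only sample. Incubation with 200 nmole of a 16-mer random double-stranded DNA library lasted 30 min at room temperature in Tris/NaCl/DTT/glycerol buffer, and was followed by washing, 0.1% formaldehyde crosslinking, proximity ligation, PCR amplification and Illumina NextSeq500 sequencing. Binding signal is the quotient of each hexamer's read frequency for a factor and its frequency for the tag-only sample.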

Assay [2] has as its target ETV5 (Homo sapiens, UniProt P41161 1-510). The conditions noted are these: protein: recombinant; tags: N-terminal GST; dsDNA, one strand shown. The essentials: as §1
The target of assay [3] is HSF1 (Homo sapiens, UniProt Q00613 1-529). As to conditions: protein: recombinant; tags: N-terminal GST; chain copies: 3; dsDNA, one strand shown. The essentials: as §1
The target in assay [4] is T2, SPIC (Homo sapiens, UniProt Q8N5J4 1-248).
T2 sequence: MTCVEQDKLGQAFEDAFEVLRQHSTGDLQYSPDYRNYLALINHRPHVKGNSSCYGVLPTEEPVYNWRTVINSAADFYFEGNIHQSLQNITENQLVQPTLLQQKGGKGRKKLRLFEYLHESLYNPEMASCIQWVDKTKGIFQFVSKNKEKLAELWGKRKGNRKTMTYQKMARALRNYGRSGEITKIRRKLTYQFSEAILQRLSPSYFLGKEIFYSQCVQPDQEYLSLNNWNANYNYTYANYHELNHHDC
The conditions noted are these: protein: recombinant; tags: N-terminal GST; dsDNA, one strand shown. The method in brief:
as §1

Assay [5] concerns the target ELF4 (Homo sapiens, UniProt Q99607 1-663). The conditions noted are these: protein: recombinant; tags: N-terminal GST; dsDNA, one strand shown. The essentials:
as §1

Assay [6] deals with T3, ELK4 (Homo sapiens, UniProt P28324-2 1-405).
T3 sequence: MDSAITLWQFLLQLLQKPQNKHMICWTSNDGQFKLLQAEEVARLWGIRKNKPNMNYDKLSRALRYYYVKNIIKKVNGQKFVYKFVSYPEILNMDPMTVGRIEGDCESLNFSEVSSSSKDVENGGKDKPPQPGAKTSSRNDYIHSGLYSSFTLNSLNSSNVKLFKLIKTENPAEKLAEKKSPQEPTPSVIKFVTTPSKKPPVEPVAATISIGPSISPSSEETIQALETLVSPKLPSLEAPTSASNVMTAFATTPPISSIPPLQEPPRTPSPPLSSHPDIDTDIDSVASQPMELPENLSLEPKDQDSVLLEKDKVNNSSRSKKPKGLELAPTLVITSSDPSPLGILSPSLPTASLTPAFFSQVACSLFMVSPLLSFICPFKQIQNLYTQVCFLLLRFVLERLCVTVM
The conditions noted are these: protein: recombinant; tags: N-terminal GST; dsDNA, one strand shown. The essentials:
as §1

Assay [7] concerns the target T4, ETV2 (Homo sapiens, UniProt O00321 1-342).
T4 sequence: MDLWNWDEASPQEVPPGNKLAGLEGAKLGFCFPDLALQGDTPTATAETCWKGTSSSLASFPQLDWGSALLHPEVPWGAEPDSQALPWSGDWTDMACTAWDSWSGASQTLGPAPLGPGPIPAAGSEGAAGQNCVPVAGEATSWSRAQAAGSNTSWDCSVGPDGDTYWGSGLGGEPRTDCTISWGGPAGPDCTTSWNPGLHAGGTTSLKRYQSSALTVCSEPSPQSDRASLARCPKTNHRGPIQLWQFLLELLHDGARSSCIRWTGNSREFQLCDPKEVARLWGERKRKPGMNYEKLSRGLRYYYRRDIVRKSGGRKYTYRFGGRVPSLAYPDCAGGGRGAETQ
The conditions noted are these: protein: recombinant; tags: N-terminal GST; dsDNA, one strand shown. The essentials: as §1

Assay [8] deals with T5, ELF3 (Homo sapiens, UniProt P78545 1-371).
T5 sequence: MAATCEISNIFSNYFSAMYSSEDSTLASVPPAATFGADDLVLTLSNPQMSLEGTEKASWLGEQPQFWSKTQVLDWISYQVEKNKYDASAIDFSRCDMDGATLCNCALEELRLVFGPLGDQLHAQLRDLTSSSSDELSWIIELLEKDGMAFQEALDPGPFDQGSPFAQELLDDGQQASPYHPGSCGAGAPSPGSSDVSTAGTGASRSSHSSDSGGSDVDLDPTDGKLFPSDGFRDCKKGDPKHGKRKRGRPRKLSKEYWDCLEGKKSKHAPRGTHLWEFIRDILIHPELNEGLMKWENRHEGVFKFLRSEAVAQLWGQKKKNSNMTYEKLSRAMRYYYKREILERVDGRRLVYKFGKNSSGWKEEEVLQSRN
As to conditions: protein: recombinant; tags: N-terminal GST; dsDNA, one strand shown. The essentials:
as §1

For assay [9], the target named is CRX (Homo sapiens, UniProt O43186 1-299). As to conditions: protein: recombinant; tags: N-terminal GST; dsDNA, one strand shown. The essentials:
as §1

The target in assay [10] is ETV1 (Homo sapiens, UniProt P50549 1-477). As to conditions: protein: recombinant; tags: N-terminal GST; dsDNA, one strand shown. The essentials:
as §1

The target in assay [11] is T6, ERF (Homo sapiens, UniProt P50548 1-548).
T6 sequence: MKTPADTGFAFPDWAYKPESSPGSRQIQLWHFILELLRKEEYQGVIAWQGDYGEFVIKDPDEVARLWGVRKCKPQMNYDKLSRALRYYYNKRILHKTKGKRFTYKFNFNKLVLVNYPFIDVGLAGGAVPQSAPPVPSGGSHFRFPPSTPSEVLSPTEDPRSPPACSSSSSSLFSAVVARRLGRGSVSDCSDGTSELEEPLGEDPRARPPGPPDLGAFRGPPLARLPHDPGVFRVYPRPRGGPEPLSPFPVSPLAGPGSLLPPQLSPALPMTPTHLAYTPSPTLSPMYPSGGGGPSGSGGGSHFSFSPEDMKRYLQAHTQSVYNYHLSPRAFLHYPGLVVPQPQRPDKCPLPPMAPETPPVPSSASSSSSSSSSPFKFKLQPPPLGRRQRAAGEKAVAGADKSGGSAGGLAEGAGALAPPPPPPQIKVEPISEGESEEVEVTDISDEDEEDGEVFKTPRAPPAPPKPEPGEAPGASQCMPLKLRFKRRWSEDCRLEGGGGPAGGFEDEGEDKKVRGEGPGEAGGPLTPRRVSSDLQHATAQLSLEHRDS
As to conditions: protein: recombinant; tags: N-terminal GST; dsDNA, one strand shown. The essentials:
as §1

The target of assay [12] is T7, ETV3L (Homo sapiens, UniProt Q6ZN32 1-361).
T7 sequence: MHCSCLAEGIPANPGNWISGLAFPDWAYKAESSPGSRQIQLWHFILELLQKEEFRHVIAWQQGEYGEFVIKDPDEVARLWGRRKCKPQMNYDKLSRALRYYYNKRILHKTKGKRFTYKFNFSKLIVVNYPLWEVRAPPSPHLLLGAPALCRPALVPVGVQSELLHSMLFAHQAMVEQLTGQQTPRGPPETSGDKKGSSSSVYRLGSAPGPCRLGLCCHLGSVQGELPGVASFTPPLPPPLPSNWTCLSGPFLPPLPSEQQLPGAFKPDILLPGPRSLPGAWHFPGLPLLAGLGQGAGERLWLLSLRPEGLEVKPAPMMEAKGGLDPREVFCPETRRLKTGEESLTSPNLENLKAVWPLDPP
The conditions noted are these: protein: recombinant; tags: N-terminal GST; dsDNA, one strand shown. The method in brief:
as §1

The target in assay [13] is T8, ETS2 (Homo sapiens, UniProt P15036 1-469).
T8 sequence: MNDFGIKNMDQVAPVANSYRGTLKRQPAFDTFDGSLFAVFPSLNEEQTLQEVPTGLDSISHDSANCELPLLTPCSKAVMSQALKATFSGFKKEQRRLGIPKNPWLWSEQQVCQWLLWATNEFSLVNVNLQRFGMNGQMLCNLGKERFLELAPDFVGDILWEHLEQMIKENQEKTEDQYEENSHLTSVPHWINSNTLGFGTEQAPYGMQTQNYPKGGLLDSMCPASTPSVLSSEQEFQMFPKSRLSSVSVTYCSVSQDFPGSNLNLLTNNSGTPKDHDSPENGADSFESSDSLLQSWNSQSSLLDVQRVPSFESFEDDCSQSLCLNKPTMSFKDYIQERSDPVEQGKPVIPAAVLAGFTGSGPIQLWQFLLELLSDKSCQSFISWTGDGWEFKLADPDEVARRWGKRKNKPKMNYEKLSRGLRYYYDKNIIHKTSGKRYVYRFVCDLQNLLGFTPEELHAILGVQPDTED
As to conditions: protein: recombinant; tags: N-terminal GST; dsDNA, one strand shown. The method in brief: as §1

Assay [14] deals with T9, SPDEF (Homo sapiens, UniProt O95238 1-335).
T9 sequence: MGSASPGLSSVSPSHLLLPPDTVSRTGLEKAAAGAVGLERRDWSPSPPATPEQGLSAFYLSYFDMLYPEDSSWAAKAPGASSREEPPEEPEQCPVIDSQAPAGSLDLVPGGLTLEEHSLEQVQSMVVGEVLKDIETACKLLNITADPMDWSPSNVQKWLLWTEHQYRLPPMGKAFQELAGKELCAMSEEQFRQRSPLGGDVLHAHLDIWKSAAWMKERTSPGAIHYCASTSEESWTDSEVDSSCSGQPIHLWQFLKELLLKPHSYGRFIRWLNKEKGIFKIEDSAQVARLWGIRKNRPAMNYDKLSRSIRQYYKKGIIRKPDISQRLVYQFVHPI
As to conditions: protein: recombinant; tags: N-terminal GST; dsDNA, one strand shown. The method in brief:
as §1

Assay [15] has as its target T10, ETV7 (Homo sapiens, UniProt Q9Y603 1-341).
T10 sequence: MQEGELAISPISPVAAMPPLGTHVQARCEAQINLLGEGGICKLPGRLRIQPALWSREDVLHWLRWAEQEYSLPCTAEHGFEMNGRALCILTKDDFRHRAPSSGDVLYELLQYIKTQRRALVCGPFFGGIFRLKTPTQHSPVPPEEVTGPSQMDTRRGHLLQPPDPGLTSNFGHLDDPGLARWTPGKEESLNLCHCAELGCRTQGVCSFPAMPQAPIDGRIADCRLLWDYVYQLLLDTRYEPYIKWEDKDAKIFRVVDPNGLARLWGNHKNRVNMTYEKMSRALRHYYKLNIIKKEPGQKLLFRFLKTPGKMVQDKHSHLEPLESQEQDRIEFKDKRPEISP
As to conditions: protein: recombinant; tags: N-terminal GST; dsDNA, one strand shown. The method in brief: as §1

Assay [16] concerns the target T11, ELF5 (Homo sapiens, UniProt Q9UKW6-2 1-255).
T11 sequence: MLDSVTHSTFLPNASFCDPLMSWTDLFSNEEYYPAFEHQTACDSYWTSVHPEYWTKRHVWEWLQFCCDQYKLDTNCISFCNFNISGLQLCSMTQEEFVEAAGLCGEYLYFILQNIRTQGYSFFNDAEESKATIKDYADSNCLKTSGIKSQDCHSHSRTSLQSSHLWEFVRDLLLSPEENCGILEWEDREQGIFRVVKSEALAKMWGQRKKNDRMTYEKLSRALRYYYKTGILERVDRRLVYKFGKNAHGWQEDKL
As to conditions: protein: recombinant; tags: N-terminal GST; dsDNA, one strand shown. The method in brief:
as §1

The target in assay [17] is T12, ETV3 (Homo sapiens, UniProt P41162-2 1-143).
T12 sequence: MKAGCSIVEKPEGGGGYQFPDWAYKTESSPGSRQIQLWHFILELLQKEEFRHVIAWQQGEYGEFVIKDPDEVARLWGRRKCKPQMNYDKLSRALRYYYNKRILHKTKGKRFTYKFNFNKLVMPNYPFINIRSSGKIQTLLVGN
The conditions noted are these: protein: recombinant; tags: N-terminal GST; dsDNA, one strand shown. The essentials:
as §1

The target in assay [18] is ETV6 (Homo sapiens, UniProt P41212 1-452). The conditions noted are these: protein: recombinant; tags: N-terminal GST; dsDNA, one strand shown. The essentials:
as §1

Sequence of ETV1 (P50549 whole entry): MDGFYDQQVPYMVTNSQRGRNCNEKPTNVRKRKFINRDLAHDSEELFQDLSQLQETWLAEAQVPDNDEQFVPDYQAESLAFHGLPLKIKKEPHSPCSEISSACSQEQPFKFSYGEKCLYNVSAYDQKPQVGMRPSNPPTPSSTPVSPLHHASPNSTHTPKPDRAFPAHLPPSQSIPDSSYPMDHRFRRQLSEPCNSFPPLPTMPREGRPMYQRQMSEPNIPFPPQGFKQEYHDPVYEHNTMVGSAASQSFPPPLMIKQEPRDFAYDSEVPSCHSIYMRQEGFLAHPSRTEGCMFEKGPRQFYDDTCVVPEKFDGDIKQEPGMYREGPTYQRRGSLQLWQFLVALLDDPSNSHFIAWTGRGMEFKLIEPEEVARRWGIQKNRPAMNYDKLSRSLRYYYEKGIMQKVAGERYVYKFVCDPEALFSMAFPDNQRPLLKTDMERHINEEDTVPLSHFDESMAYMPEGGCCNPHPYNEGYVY
Sequence of ETV6 (P41212 whole entry): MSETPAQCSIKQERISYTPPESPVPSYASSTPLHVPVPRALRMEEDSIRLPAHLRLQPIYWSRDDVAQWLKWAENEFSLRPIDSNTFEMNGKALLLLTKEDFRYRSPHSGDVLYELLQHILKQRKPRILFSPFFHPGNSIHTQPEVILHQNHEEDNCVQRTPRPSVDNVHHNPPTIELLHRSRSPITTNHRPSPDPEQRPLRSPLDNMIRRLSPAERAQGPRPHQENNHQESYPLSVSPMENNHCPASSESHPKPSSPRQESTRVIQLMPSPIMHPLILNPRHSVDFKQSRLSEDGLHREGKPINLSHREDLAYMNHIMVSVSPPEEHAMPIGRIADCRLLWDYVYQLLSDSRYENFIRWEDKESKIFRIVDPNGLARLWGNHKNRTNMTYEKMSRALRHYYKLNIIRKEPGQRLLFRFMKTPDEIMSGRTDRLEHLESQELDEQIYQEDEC
Sequence of ETV5 (P41161 whole entry): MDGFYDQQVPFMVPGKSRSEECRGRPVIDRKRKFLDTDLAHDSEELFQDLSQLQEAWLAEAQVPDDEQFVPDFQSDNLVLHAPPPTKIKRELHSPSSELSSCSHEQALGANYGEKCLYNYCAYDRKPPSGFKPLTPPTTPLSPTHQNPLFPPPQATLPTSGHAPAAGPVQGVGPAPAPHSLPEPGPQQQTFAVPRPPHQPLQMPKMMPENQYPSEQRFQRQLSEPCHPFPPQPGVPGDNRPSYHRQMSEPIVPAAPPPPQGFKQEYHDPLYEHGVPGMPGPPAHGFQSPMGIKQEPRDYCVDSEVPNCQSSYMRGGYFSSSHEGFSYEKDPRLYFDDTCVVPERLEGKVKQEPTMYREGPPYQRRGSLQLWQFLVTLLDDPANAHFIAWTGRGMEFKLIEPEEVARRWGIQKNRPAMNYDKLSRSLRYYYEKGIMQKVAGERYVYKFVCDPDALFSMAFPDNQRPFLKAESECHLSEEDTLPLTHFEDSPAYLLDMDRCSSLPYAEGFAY
Sequence of ELF4 (Q99607 whole entry): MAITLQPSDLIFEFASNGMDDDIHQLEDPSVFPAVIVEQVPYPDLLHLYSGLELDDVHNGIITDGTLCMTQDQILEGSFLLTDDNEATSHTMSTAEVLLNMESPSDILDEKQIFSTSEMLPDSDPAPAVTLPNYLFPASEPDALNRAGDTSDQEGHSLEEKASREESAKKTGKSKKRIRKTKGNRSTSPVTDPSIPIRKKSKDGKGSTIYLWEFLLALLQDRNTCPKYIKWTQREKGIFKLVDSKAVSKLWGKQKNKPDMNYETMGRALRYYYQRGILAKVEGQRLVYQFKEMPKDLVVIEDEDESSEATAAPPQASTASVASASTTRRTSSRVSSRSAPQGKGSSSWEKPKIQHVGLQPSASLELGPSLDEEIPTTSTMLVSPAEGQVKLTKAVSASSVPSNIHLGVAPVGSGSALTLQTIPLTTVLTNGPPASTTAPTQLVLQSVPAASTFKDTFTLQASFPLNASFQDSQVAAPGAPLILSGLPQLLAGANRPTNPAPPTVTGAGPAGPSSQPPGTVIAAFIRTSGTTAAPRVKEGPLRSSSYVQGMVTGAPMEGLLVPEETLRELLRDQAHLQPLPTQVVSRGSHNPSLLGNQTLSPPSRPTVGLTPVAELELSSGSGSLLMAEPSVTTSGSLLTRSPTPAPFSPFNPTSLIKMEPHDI
Sequence of HSF1 (Q00613 whole entry): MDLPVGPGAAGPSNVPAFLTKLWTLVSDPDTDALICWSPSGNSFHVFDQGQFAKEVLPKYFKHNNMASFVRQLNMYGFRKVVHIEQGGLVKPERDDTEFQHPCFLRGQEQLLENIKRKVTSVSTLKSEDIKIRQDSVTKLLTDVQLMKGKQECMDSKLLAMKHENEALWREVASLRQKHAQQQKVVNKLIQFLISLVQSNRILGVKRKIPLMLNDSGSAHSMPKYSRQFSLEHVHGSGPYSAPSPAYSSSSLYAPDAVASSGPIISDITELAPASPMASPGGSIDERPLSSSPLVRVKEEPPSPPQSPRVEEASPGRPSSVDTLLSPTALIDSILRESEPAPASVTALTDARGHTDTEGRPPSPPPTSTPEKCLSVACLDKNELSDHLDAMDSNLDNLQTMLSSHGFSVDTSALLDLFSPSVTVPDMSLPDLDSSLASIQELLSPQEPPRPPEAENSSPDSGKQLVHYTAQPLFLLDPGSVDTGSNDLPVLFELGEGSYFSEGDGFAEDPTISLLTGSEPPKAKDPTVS
Sequence of CRX (O43186 whole entry): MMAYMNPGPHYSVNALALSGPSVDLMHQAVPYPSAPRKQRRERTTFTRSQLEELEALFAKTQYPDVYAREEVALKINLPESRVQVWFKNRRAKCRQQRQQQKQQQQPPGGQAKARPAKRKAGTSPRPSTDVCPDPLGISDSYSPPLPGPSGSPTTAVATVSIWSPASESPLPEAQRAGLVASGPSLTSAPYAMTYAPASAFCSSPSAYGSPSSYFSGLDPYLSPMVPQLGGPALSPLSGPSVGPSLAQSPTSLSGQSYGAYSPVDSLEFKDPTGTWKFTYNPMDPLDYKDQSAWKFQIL

Take TAGATG: the binding signal in [1] was 1.22 fold enrichment (6-mer frequency, TF over GST control); in [2], 1.22 fold enrichment (6-mer frequency, TF over GST control); in [3], 1.66 fold enrichment (6-mer frequency, TF over GST control); in assay [4], 1.57 fold enrichment (6-mer frequency, TF over GST control); in [5], 1.18 fold enrichment (6-mer frequency, TF over GST control); in [6], 1.3 fold enrichment (6-mer frequency, TF over GST control). Further, the binding signal in [7] is 1.37 fold enrichment (6-mer frequency, TF over GST control); in assay [8] it was 1.32 fold enrichment (6-mer frequency, TF over GST control); in [9], 1.52 fold enrichment (6-mer frequency, TF over GST control); in [10], 1.15 fold enrichment (6-mer frequency, TF over GST control); in assay [11], 1.54 fold enrichment (6-mer frequency, TF over GST control); in assay [12] it was 1.36 fold enrichment (6-mer frequency, TF over GST control). The binding signal is 1.3 fold enrichment (6-mer frequency, TF over GST control) in assay [13]; 1.35 fold enrichment (6-mer frequency, TF over GST control) in [14]; 1.33 fold enrichment (6-mer frequency, TF over GST control) in [15]; 1.27 fold enrichment (6-mer frequency, TF over GST control) in assay [16]; 1.22 fold enrichment (6-mer frequency, TF over GST control) in [17]; 1.24 fold enrichment (6-mer frequency, TF over GST control) in assay [18].
